M1 ag – agonists of human M1 muscarinic receptor; actives 0.33% (n = 360,000); activation, % at 3 µM; P11229; CHO-K1 hM1, Fluo-8 calcium fluorescence, agonist mode; 0% DMSO, 100% acetylcholine EC100;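 active means activation above the run's mean compound activation plus 3 SD, cut at about 16% in these data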;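 further: peak over basal fluorescence ratio within a 140 s kinetic read after compound addition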
Target sequence (P11229 whole entry, looked up): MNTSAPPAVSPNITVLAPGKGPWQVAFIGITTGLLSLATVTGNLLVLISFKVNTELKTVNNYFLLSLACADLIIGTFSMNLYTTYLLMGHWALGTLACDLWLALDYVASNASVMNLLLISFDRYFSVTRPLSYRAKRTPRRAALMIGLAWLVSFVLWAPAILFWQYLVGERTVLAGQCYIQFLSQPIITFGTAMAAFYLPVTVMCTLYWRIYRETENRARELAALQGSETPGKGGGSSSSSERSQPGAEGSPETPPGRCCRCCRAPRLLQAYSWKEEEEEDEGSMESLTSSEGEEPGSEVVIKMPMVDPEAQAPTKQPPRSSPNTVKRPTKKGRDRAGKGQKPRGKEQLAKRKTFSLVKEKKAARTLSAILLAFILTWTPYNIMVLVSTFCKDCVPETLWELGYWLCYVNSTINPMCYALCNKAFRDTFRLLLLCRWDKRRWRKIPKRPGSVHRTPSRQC
M1 ag parental – counter-screen for M1 agonists: effect in parental CHO-K1 cells; activation, % at 3 µM; AID 602248; actives 0.48% (n = 360,000); Fluo-8 calcium fluorescence; scaled to maximal ATP response, vehicle zero; in the data active means activation above about 15%;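 further: untransfected CHO-K1 host cells lacking M1 receptor as counterscreen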
CHO-K1 Ca antag – counter-screen for M1 antagonists: effect in parental CHO-K1 cells | ATP-induced calcium, Fluo-8 fluorescence | inhibition, % at 3 µM | actives 0.6% (n = 360,000) | AID 602250;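 active means inhibition above a per-plate cutoff, the plate's mean sample inhibition plus 3 SD, cut at about 24% in these data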;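 further: 0% = DMSO plus EC80 ATP and 100% = DMSO alone without ATP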
M1 PAM parental – nonselective activator or artifact in parental CHO-K1 calcium assay | ATP EC20, Fluo-8 calcium fluorescence; 0% at ATP EC20, 100% at ATP max | activation, % at 3 µM | actives 0.02% (n = 360,000);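 active means activation above the run cutoff, the mean activation of all test compounds plus 3 SD, cut at about 40% in these data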;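 further: peak over basal fluorescence ratio in a 140 s read after ATP addition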
CHRM1 antagonist – human CHRM1 antagonism. P11229. CHO-K1 hM1, Fluo-8 calcium fluorescence, ACh EC80 antagonist. inhibition, % at 3 µM. actives 1.3% (n = 360,000). AID 588852;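 active means percent inhibition above its own plate's cutoff, namely the mean of that plate's compound wells plus 3 SD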;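 further: peak over basal fluorescence ratio during 140 s after agonist addition; 0% = ACh EC80 plus DMSO and 100% = DMSO alone without agonist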
M1 PAM – human CHRM1 positive allosteric modulation | actives 0.088% (n = 360,000) | P11229 | activation, % at 3 µM | CHO-K1 hM1, Fluo-8 calcium fluorescence, ACh EC20; 0% = ACh EC20, 100% = maximal ACh; in the data active means activation above about 19%, passing the limit was not always enough
* = called active by the depositor; . = not tested or not shown. A selection: hits, their analogues and other compounds. The true share with any hit is near 2.3%.

SMILES	M1 ag	M1 ag parental	CHO-K1 Ca antag	M1 PAM parental	CHRM1 antagonist	M1 PAM
CC(=O)Oc1ccccc1Cn1c(C)c(C(=O)NCCC#N)sc1=O	1	1	3	4	-15	12
O=[N+]([O-])c1cccc(CN2CCCCCC2)c1	-9	0	-4	6	-9	8
COc1ccccc1N1CCN(C(=O)C2CCCN(S(=O)(=O)c3ccc4c(c3)oc(=O)n4C)C2)CC1 (stereo not drawn)	-3	21*	14	-5	26	-24
CCOC(=O)C1=CN(Cc2cccc(-c3cccnc3)c2)S(=O)(=O)N(C)C1C (stereo not drawn)	1	4	-21	4	1	-12
Cc1cc2nc(-c3ccc(Cl)cc3)c(Cc3ccsc3)n2c(C)c1Br	.	0	-17	-2	.	.
O=C(CC1SC(=Nc2ccccc2)N(CCCO)C1=O)Nc1ccc(Cl)cc1 (stereo not drawn)	1	7	8	8	30*	-10
CC(C)CN(C(=O)c1ccc(=O)n(C)n1)c1nc2ccccc2s1	0	0	24*	-7	5	9
O=C(NC1(Cc2ccccc2)CCN(Cc2ccc(-c3ccccc3)cc2)C1=O)c1ccccc1 (stereo not drawn)	-2	2	4	-12	37*	-14
Cc1ccc2c(c1)NC(=O)C(CC(=O)NCCN(CC(C)C)CC(C)C)O2 (stereo not drawn)	-14	0	0	16	28*	-19
CCN1/C(=C/C=C/c2sc3ccccc3[n+]2CC)Sc2ccccc21	1	5	20	1	16	-12
C/C(=N\OCC(=O)Nc1nc2ccccc2s1)c1ccccc1	-2	1	-14	24	-6	6
CC1C(=O)N(Cc2cn(CCC3OCCCO3)nn2)CCS(=O)(=O)N1Cc1ccc(-c2ccc(F)cc2)cc1 (stereo not drawn)	-3	5	1	6	1	-7
COc1ccc(C(=O)NC(=S)Nc2ccc(S(N)(=O)=O)cc2)cc1	-9	0	5	3	-8	14
CN(C)CCOc1cccc(Cl)c1	-8	19*	-5	26	-5	6
Cc1ccc(S(=O)(=O)N2CCN(C(=O)CNC(=O)c3sc4ccccc4c3Cl)CC2)cc1	-1	0	-6	14	-10	12
C[C@@H]1CN([C@@H](C)CO)C(=O)c2cc(Br)cnc2O[C@H]1CN(C)C(=O)c1ccccc1F	-2	0	-8	6	-5	6
COc1ccc(NC(=O)c2ccc3ccccc3c2OC)cc1	-3	22*	-4	11	3	0
CCOC(=O)Cn1c(=O)oc2cc(S(=O)(=O)NC3CCCCC3)ccc21	-1	1	16	-3	32*	-20
Cc1ccccc1OCc1n(CC(=O)OC2CC(C)CCC2C(C)C)c2ccccc2[n+]1C (stereo not drawn)	-13	1	10	4	44*	-33
COc1ccc(-n2cc(CN(C)CCO)c(-c3cccc(F)c3)n2)cc1	-9	18*	10	-2	5	-2
Cc1ccc(-n2cc(-c3ccccc3)c3c(N4CCN(C)CC4)ncnc32)cc1	-3	4	-1	5	-10	11
CC1CCC2C(=O)N(c3cccc(C(=O)Nc4ccccc4Cl)c3)C(=O)C2C1 (stereo not drawn)	-1	4	-9	-16	7	-4
Cc1cc2nnc(SC(C)C#N)n2c2ccccc12 (stereo not drawn)	-4	0	-4	7	-3	5
CCOC(=O)C1CCN(c2ncnc3c(C)csc23)CC1	6	15*	17	-26	40*	-23
COc1cc(=O)n(C)c2cc(N(C)C)ccc12	-4	0	-12	19	-16	20*
Fc1ccc(-c2nnc3ccc(N4CCCC4)nn23)cc1	-5	1	7	13	102*	-30
COC(=O)c1ccsc1NC(=O)CN1CCN(c2ncccn2)CC1	2	0	25*	-22	-6	18
CCCCn1cc(C(=O)c2cc(Br)ccc2O)cc(C#N)c1=O	3	8	24*	2	25	-10
COc1ccc(-c2cc3c(c4c2ccn4C)C2CCC3C2)cc1F (stereo not drawn)	-1	0	24*	2	-2	10
COc1cc(CNCCNC(=O)c2nonc2N)ccc1OCc1ccc(Cl)cc1	1	17*	1	14	-2	8
